Laboratory results: ChEMBL document CHEMBL1157539, “Thousands of chemical starting points for antimalarial lead identification” (Nature, 2010)

What was measured:
Format in all cases: functional
[1] = system: Plasmodium falciparum; assay: GSK_TCMDC: Inhibition of Plasmodium falciparum 3D7 in whole red blood cells, using parasite LDH activity as an index of growth. Test compounds present at 2uM
[2] = system: Plasmodium falciparum; assay: GSK_TCMDC: Inhibition of Plasmodium falciparum Dd2 in whole red blood cells, using parasite LDH activity as an index of growth. Test compounds present at 2uM
[3] = system: HepG2; assay: GSK_TCMDC: Percent inhibition of human HepG2 cell line. Test compounds present at 10uM.

`CC(=O)c1ccccc1C(=O)N1CCOc2ccc(C(O)C(c3ccccc3)c3ccccc3)cc2C1` (centres undefined) gave an Inhibition [1] of 96%, an Inhibition [2] of 98% and an Inhibition [3] of 10%.
In the case of `Cc1sc2nc(CSc3ccccc3)nc(N3CCN(CC(=O)NC4CC4)CC3)c2c1C`, the Inhibition [1] is reported as 96%, the Inhibition [2] is reported as 95% and the Inhibition [3] is reported as 2%.
For `CCCN(CCC)C(=O)c1cc(C(=O)N[C@@H](Cc2ccccc2)[C@H](O)CNC2CC2)cc(N2CCCCS2(=O)=O)c1`, the Inhibition [1] was 100%, the Inhibition [2] was 98% and the Inhibition [3] was 0%.
`COc1ccc(CNC(=O)c2cc3c(=O)n4ccccc4nc3n(CCc3ccccc3)c2=N)cc1` showed an Inhibition [1] of 99%, an Inhibition [2] of 22% and an Inhibition [3] of 26%.
`COc1ccc(-c2ccc(NC(=O)c3ccc(F)cc3)cc2)cc1CN1CCCN(C)CC1.O=C(O)C(F)(F)F` was tested, and the Inhibition [1] was 98%, the Inhibition [2] was 35% and the Inhibition [3] was 29%.
Molecule `COc1c(C2=CCN(CCCCNC(=O)c3ccc(-c4ccc(C#N)cc4)cc3)CC2)c(C)cc2c1C(C)(C)CCC2(C)C` has an Inhibition [1] of 92%, an Inhibition [2] of 88% and an Inhibition [3] of 18%.
`Cc1c(C)n(C2CCCC2)c2ncnc(OC3CCN(CC(=O)NC4CC4)CC3)c12` showed an Inhibition [1] of 95%, an Inhibition [2] of 92% and an Inhibition [3] of 13%.
In the case of `CS(=O)(=O)NCCCNCc1ccc(-c2ccc(-c3nc4cc(F)ccc4[nH]3)s2)cc1.O=C(O)C(F)(F)F`, the Inhibition [1] is reported as 95%, the Inhibition [2] is reported as 30% and the Inhibition [3] is reported as 23%.
Molecule `COc1cc(CNCCCNc2cc(=O)c3ccccc3[nH]2)c2c(c1)C(C)CN2C(=O)OC(C)(C)C` (centres undefined) has an Inhibition [1] of 96%, an Inhibition [2] of 87% and an Inhibition [3] of 0%.
In the case of `Cc1ccc(CON2C(N)=NC(N)=NC2(C)C)c(Cl)c1.Cc1ccc(CON2C(N)=NC(N)=NC2(C)C)cc1Cl`, the Inhibition [1] is reported as 91%, the Inhibition [2] is reported as 96% and the Inhibition [3] is reported as 67%.
`c1cncc(Oc2ccc(Nc3ccnc4cc(-c5cccc(CN6CCOCC6)c5)ccc34)cc2)c1` showed an Inhibition [1] of 100%, an Inhibition [2] of 100% and an Inhibition [3] of 14%.
Work on `COc1ccccc1C1CCN(C2CCC(NC(=O)c3ccc4[nH]c(-c5ccc(C)cc5)nc4c3)CC2)CC1` (centres undefined) yielded an Inhibition [1] of 100%, an Inhibition [2] of 100% and an Inhibition [3] of 100%.
`CN1CCN(CC(=O)Nc2ccc(-c3cccc(-c4nc5cc(F)ccc5[nH]4)c3)cc2)CC1` showed an Inhibition [1] of 100%, an Inhibition [2] of 100% and an Inhibition [3] of 18%.
`N#Cc1cc([N+](=O)[O-])ccc1-n1nc(-c2cccc(Cl)c2)n(Cc2ccco2)c1=S` gave an Inhibition [1] of 100%, an Inhibition [2] of 100% and an Inhibition [3] of 12%.
`Cc1ccc(C(=O)Nc2ccc(OC3CCN(CCC(C)C)C3)c(Cl)c2)cc1.O=C(O)C(F)(F)F` (centres undefined) gave an Inhibition [1] of 83%, an Inhibition [2] of 38% and an Inhibition [3] of 63%.
Molecule `CC(C)CC(=O)N1CCNC[C@@H]1C(=O)NC1CC1.O=C(O)C(F)(F)F` has an Inhibition [1] of 82%, an Inhibition [2] of 0% and an Inhibition [3] of 0%.
Molecule `COc1ccc(NC(=O)Nc2ccc(Nc3nc(C)cc(N(C)C)n3)cc2)cc1` has an Inhibition [1] of 100%, an Inhibition [2] of 99% and an Inhibition [3] of 11%.
With `CCn1c(Sc2ccc([N+](=O)[O-])c(C#N)c2)nnc1-c1cccc(Cl)c1` the Inhibition [1] was 89%, the Inhibition [2] was 22% and the Inhibition [3] was 8%.
With `COc1ccccc1CCC(C)(C)NC(=O)CC(CCc1ccccc1)Nc1ccc(C#N)c2ccccc12` (centres undefined) the Inhibition [1] was 94%, the Inhibition [2] was 65% and the Inhibition [3] was 6%.
Molecule `O=C(c1ccc(Br)o1)N1N=C(c2cccs2)CC1c1ccc(Br)cc1` (centres undefined) has an Inhibition [1] of 96%, an Inhibition [2] of 45% and an Inhibition [3] of 5%.
Molecule `Cc1ccc(Nc2nc(C)cc(N3CCN(CCc4ccccc4)CC3)n2)cc1` has an Inhibition [1] of 93%, an Inhibition [2] of 6% and an Inhibition [3] of 6%.
`CCCn1c(=N)c(C(=O)NCCc2ccccc2)cc2c(=O)n3cccc(C)c3nc21` gave an Inhibition [1] of 100%, an Inhibition [2] of 64% and an Inhibition [3] of 8%.
Molecule `CCC/C=C/c1c(CNCCCNc2cc(=O)c3ccccc3[nH]2)sc(CC)c1Br.Cl` has an Inhibition [1] of 88%, an Inhibition [2] of 71% and an Inhibition [3] of 8%.
With `CN1CCC(NCc2ccc(-c3ccc(S(=O)(=O)NCc4ccccc4)s3)cc2)CC1.O=C(O)C(F)(F)F` the Inhibition [1] was 99%, the Inhibition [2] was 95% and the Inhibition [3] was 77%.
`Cc1ccc(NC(=O)c2cccc(CN3CCCN(Cc4cccc(O)c4)CC3)c2)cc1.O=C(O)C(F)(F)F` was tested, and the Inhibition [1] was 82%, the Inhibition [2] was 3% and the Inhibition [3] was 22%.
`CCNc1cc(C(=O)N[C@@H](Cc2ccccc2)[C@H](O)CNC2CCCCC2)cc(N2CCCCS2(=O)=O)c1` gave an Inhibition [1] of 99%, an Inhibition [2] of 98% and an Inhibition [3] of 11%.
`COc1ccc(CCNCCCCCCNCCc2ccc(-c3ccccc3)cc2)cc1OC.Cl` was tested, and the Inhibition [1] was 99%, the Inhibition [2] was 35% and the Inhibition [3] was 100%.
`Cc1[nH]c(C)c(-c2ccc(OCCCCSc3ccncc3)cc2)c(=O)c1Br` was tested, and the Inhibition [1] was 97%, the Inhibition [2] was 97% and the Inhibition [3] was 0%.
